Reference: ChEMBL document CHEMBL5724796, “Tm Shift (DSF) assay results for EUbOPEN Chemogenomics Library” (2024)

What was measured:
Settings in all cases: Compound concentration 20.0 uM
[1] = target: Tyrosine-protein kinase ABL1 (Homo sapiens) (UniProt P00519)
[2] = target: Bromodomain-containing protein 4 (Homo sapiens) (UniProt O60885)
[3] = target: Cyclin-dependent kinase 2 (Homo sapiens) (UniProt P24941)
[4] = target: Casein kinase I isoform delta (Homo sapiens) (UniProt P48730)
[5] = target: Glycogen synthase kinase-3 beta (Homo sapiens) (UniProt P49841)
[6] = target: Mitogen-activated protein kinase 1 (Homo sapiens) (UniProt P28482)
[7] = target: T1, Aurora kinase A (Homo sapiens) (UniProt O14965)
T1 sequence (whole entry): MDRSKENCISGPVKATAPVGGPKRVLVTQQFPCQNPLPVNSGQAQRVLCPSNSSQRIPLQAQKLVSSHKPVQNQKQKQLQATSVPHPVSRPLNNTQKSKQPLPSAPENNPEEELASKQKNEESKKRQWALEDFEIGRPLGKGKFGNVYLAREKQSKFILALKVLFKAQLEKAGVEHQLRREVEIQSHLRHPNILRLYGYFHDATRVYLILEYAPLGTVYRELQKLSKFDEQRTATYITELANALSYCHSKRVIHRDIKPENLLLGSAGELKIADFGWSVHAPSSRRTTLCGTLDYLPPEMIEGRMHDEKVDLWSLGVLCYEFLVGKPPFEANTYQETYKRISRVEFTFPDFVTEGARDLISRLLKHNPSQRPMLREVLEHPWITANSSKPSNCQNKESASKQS

[8] = target: T2, Transcription intermediary factor 1-alpha (Homo sapiens) (UniProt O15164)
T2 sequence (whole entry): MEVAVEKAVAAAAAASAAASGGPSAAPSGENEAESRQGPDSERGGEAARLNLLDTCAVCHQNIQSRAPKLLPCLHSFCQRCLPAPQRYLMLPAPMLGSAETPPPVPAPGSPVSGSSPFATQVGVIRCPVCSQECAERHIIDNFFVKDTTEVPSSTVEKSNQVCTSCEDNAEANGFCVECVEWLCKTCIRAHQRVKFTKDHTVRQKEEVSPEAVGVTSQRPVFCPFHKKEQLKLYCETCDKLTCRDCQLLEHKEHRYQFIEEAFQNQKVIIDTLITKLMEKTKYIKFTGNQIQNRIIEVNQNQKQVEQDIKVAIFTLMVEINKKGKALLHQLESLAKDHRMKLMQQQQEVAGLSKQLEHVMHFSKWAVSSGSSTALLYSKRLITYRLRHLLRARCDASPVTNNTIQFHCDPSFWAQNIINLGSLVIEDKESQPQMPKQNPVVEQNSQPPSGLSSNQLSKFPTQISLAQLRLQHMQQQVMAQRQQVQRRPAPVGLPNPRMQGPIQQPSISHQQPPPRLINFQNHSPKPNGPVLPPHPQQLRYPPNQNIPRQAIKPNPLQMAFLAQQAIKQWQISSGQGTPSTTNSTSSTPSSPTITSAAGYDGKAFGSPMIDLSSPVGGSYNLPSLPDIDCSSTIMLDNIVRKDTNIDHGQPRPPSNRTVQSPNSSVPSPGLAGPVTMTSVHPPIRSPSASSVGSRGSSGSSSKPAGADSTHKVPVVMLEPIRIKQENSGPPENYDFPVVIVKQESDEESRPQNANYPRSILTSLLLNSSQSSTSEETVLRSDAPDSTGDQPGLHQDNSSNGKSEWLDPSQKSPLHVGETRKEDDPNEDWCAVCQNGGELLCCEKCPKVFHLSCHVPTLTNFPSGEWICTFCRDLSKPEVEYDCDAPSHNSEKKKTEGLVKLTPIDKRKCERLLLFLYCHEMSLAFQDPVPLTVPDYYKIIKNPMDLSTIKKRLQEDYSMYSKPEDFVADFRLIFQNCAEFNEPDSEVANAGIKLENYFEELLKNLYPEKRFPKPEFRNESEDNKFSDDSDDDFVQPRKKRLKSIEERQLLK

Chain of Casein kinase I isoform delta (Homo sapiens) (P48730 whole entry, looked up, canonical isoform): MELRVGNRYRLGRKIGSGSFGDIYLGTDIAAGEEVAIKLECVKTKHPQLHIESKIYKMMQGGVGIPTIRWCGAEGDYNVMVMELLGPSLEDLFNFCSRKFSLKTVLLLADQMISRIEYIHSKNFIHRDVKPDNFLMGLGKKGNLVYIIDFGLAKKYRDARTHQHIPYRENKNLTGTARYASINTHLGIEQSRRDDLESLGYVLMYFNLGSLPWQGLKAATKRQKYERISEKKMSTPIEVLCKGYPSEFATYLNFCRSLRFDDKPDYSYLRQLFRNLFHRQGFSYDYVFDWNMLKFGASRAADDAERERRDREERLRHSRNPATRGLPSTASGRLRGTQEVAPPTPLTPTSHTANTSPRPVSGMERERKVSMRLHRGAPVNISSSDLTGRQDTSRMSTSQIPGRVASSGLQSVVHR
Chain of Glycogen synthase kinase-3 beta (Homo sapiens) (P49841 whole entry, looked up): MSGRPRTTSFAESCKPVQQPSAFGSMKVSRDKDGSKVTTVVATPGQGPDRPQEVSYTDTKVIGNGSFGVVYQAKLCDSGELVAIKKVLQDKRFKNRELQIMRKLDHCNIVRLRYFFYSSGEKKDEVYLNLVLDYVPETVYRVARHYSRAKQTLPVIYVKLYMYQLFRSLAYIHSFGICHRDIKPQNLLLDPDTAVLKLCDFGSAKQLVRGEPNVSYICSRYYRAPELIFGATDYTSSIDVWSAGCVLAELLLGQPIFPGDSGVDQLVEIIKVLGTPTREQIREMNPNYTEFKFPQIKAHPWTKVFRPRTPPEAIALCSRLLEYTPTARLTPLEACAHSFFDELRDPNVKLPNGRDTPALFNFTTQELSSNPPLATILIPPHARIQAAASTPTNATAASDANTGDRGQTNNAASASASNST
Chain of Tyrosine-protein kinase ABL1 (Homo sapiens) (P00519 whole entry): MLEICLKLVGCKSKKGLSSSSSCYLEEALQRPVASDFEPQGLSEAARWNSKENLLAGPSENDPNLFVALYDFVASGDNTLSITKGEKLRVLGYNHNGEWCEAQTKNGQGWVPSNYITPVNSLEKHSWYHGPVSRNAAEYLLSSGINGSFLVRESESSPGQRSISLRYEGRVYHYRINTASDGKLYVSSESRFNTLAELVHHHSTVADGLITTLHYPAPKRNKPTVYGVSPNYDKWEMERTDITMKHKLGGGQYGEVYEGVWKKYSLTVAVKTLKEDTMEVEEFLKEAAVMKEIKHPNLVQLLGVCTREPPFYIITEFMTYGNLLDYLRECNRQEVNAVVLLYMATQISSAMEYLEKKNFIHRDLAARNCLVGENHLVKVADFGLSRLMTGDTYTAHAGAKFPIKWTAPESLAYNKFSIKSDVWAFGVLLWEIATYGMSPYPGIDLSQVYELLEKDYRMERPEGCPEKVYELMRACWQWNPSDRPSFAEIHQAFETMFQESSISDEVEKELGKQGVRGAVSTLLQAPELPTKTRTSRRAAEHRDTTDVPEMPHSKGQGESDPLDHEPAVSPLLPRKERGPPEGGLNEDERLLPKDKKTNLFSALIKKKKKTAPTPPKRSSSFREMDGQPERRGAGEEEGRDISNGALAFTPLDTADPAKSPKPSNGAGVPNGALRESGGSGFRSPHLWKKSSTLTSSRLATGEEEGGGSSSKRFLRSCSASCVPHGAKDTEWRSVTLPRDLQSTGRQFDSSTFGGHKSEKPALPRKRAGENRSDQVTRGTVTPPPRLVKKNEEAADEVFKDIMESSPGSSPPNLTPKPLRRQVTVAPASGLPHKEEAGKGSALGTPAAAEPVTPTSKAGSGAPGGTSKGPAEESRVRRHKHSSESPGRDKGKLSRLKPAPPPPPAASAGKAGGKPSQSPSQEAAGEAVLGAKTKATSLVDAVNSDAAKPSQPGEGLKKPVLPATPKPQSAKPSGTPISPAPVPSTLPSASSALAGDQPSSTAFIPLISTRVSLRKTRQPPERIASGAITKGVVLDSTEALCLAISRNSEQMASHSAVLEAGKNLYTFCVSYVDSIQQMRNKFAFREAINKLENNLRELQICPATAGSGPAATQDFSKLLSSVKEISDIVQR
Chain of Mitogen-activated protein kinase 1 (Homo sapiens) (P28482 whole entry): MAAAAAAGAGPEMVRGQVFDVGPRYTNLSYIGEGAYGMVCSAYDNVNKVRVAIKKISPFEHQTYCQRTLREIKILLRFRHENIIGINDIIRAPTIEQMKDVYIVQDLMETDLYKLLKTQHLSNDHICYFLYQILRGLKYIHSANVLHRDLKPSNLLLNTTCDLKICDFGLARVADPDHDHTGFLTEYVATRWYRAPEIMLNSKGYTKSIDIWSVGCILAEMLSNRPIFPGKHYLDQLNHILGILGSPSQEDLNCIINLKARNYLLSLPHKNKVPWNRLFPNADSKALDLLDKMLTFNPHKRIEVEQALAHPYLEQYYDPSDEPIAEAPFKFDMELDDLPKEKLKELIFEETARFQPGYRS

Molecule `NC(=S)c1cccc(-c2cn(C3CCN(S(=O)(=O)C(F)(F)F)CC3)c3cc(CNC(=O)C4CNC4)ccc23)c1` has a ΔTm [1] of 0.61 °C, a ΔTm [2] of -0.14 °C and a ΔTm [3] of 1.5 °C. For the same molecule, the ΔTm [4] was -0.09 °C, the ΔTm [5] was -0.8 °C and the ΔTm [6] was 0.28 °C. The ΔTm [7] was -1.57 °C and the ΔTm [8] was 0 °C.
In the case of `Cc1ccc2[nH]c3c(c2c1)CCCC3C(N)=O` (stereo unspecified), the ΔTm [1] is reported as 0.45 °C, the ΔTm [2] is reported as -2.26 °C and the ΔTm [3] is reported as 0.06 °C. The ΔTm [4] was -0.29 °C, the ΔTm [5] was -0.37 °C and the ΔTm [6] was 0.52 °C. The ΔTm [7] was -2.14 °C and the ΔTm [8] was -1.11 °C.
Molecule `CCNC(=O)NCCSC[C@H]1O[C@@H](n2cnc3c(N)ncnc32)[C@H](O)[C@@H]1O` has a ΔTm [1] of 0.85 °C, a ΔTm [2] of -1.51 °C and a ΔTm [3] of 0.53 °C. For the same molecule, the ΔTm [4] was 0.63 °C, the ΔTm [5] was -0.36 °C and the ΔTm [6] was -1.34 °C. The ΔTm [7] was -0.19 °C and the ΔTm [8] was -1.13 °C.
`N=C(N)NC(=O)c1cnn(-c2cccc3ncccc23)c1C1CC1` showed a ΔTm [1] of 0.57 °C, a ΔTm [2] of -3 °C and a ΔTm [3] of -0.15 °C. It also gave a ΔTm [4] of -0.36 °C, a ΔTm [5] of -0.31 °C and a ΔTm [6] of 0.09 °C. The ΔTm [7] was -2.42 °C and the ΔTm [8] was -0.58 °C.
With `Cc1c(CN2CCC(Nc3ncnc4sc(CC(F)(F)F)cc34)CC2)ccc2[nH]c(C#N)cc12` the ΔTm [1] was -0.58 °C, the ΔTm [2] was 0.25 °C and the ΔTm [3] was -0.04 °C. It also gave a ΔTm [4] of 1.22 °C, a ΔTm [5] of -1.43 °C and a ΔTm [6] of -1.41 °C. For the same molecule, the ΔTm [7] was -7.15 °C and the ΔTm [8] was 0.71 °C.
With `COc1nc(Nc2cc(S(C)(=O)=O)ccc2N[C@@H](c2cccc3c2OC(F)(F)O3)c2ncccc2Cl)nc(N2CCNCC2)n1` the ΔTm [1] was -0.96 °C, the ΔTm [2] was -4.95 °C and the ΔTm [3] was -3.51 °C. The ΔTm [4] was -0.34 °C, the ΔTm [5] was 0 °C and the ΔTm [6] was 0 °C. It also gave a ΔTm [7] of -5.82 °C and a ΔTm [8] of 0.37 °C.
With `O=C(NO)c1ccc(CN2CCCc3cc(Cl)ccc32)cc1` the ΔTm [1] was 0.31 °C, the ΔTm [2] was -1.3 °C and the ΔTm [3] was -0.96 °C. For the same molecule, the ΔTm [4] was -0.07 °C, the ΔTm [5] was 0.96 °C and the ΔTm [6] was -0.12 °C. It also gave a ΔTm [7] of -0.45 °C and a ΔTm [8] of -1.53 °C.
`CC(C)Oc1ccc(C=O)cc1` showed a ΔTm [1] of 0.27 °C, a ΔTm [2] of -1.93 °C and a ΔTm [3] of -0.05 °C. For the same molecule, the ΔTm [4] was 0.18 °C, the ΔTm [5] was -0.88 °C and the ΔTm [6] was 0.02 °C. For the same molecule, the ΔTm [7] was -1.79 °C and the ΔTm [8] was -0.93 °C.
In the case of `CC(=O)Nc1ccc(C(=O)Nc2ccc(F)cc2N)cc1`, the ΔTm [1] is reported as 2.43 °C, the ΔTm [2] is reported as -2.84 °C and the ΔTm [3] is reported as -0.66 °C. The ΔTm [4] was 0.17 °C, the ΔTm [5] was -3.79 °C and the ΔTm [6] was -0.66 °C. For the same molecule, the ΔTm [7] was -2.46 °C and the ΔTm [8] was -0.15 °C.
For `CCn1c(=O)c(C)cn(Cc2nnc(-c3ccc(F)c(O)c3F)s2)c1=O`, the ΔTm [1] was 0.41 °C, the ΔTm [2] was -1.52 °C and the ΔTm [3] was -0.07 °C. For the same molecule, the ΔTm [4] was 0.26 °C, the ΔTm [5] was 0 °C and the ΔTm [6] was -0.2 °C. It also gave a ΔTm [7] of -0.34 °C and a ΔTm [8] of -0.63 °C.
`N#C[C@@H]1C[C@@H]2C[C@@H]2N1C(=O)[C@@H](N)C12CC3CC(CC(O)(C3)C1)C2` showed a ΔTm [1] of 0.22 °C, a ΔTm [2] of 0.38 °C and a ΔTm [3] of 0.24 °C. The ΔTm [4] was -0.14 °C, the ΔTm [5] was -0.19 °C and the ΔTm [6] was 0.33 °C. It also gave a ΔTm [7] of -2.27 °C and a ΔTm [8] of 1.46 °C.
In the case of `N#C[C@@H]1CCCN1C(=O)CNC(=O)c1ccnc2ccc(OCCCN3CCN(C(=O)CN4CCN(CC(=O)O)CCN(CC(=O)O)CCN(CC(=O)O)CC4)CC3)cc12`, the ΔTm [1] is reported as 0.75 °C, the ΔTm [2] is reported as -2.94 °C and the ΔTm [3] is reported as 0.18 °C. It also gave a ΔTm [4] of -0.3 °C, a ΔTm [5] of -0.21 °C and a ΔTm [6] of 0.66 °C. It also gave a ΔTm [7] of -2.4 °C and a ΔTm [8] of 0.33 °C.
